Measurements taken from PubChem BioAssay.
Results filed as inconclusive are left out. Calls of active or inactive are those of the source. Unless noted, cut-off not given; nearly all actives show AC50 up to about 26 µM.

Experiments:
[1] = viability loss in pontine glioma line – cell-based, SU-DIPG-XVII, MIPE5.0, CellTiter-Glo, qHTS, dose response (AID 1347060); conditions: CellTiter-Glo ATP luminescence;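 on AC50: cells exposed to compound for 48 hours before viability readout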
[2] = viability loss in pontine glioma line – cell-based, SU-DIPG-XIII, MIPE5.0, CellTiter-Glo, qHTS, dose response (AID 1347064; cut-off not given, nearly all actives have AC50 up to about 23 µM;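 on AC50: cells exposed to compound for 48 hours before the viability read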); conditions: CellTiter-Glo ATP luminescence
[3] = JHH-DIPG-1 glioma cell viability, MIPE5.0 library, CellTiter-Glo luminescence, qHTS (AID 1347067); conditions: JHH-DIPG-1 glioma viability, CellTiter-Glo ATP luminescence;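 further: cells exposed to compound for 48 hours before readout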
[4] = growth inhibition of DIPG cells – cell-based, MIPE5.0 library, qHTS (AID 1347068; cut-off not given, nearly all actives have IC50 up to about 30 µM;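 on IC50: cells exposed to compound for 48 hours before viability readout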); conditions: SU-DIPG-XXV viability
[5] = viability loss in pontine glioma line – cell-based, SU-DIPG-XXV, MIPE5.0, CellTiter-Glo, qHTS, dose response (AID 1347065); conditions: CellTiter-Glo ATP luminescence;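 further: cells exposed to compound for 48 hours before ATP readout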
[6] = viability loss with induced miR-34 in A549 – imaging, A549 dox-inducible miR-34, nuclei and caspase counts, primary screen (AID 1347080;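 active means compounds whose cell count with miR-34 switched on is under 0.7 times the count with it off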); conditions: A549 miR-34 inducible, Hoechst nuclei count, 48 h
[7] = MELAS cybrid and Rieske KO viability enhancers – cell-based, MELAS cybrids, Rieske KO mouse fibroblasts, CellTiter-Glo, primary screen (AID 1508586;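 active means mean z-score across replicates of 1.96 or higher in either the MELAS or the Rieske mutant cell line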;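 further: z relative to plate mean and SD of compound and empty wells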); conditions: low glucose
[8] = drug combination growth inhibition, ovarian cancer – cell-based, oncology-focused library, rucaparib conditional, profiling panel (AID 1508598;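 active means normalized viability below 100% at a tested concentration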); conditions: patient-derived ovarian cancer cells, CellTiter-Glo viability, 144 h, stronger effect = lower value
[9] = stronger effect = lower value, cell number ratio, induced over uninduced
[10] = measured here: relative caspase fold change +Dox/-Dox
[11] = measured here: total cells with miR-34 induction, stronger effect = lower value
[12] = measured here: total cells without miR-34 induction
[13] = MELAS cybrid survival, CellTiter-Glo 48 h, stronger effect = higher value
[14] = Rieske KO mouse fibroblast survival, CellTiter-Glo 72 h

NS(=O)(=O)OC[C@@H]1C[C@@H](n2ccc3c(N[C@H]4CCc5ccccc54)ncnc32)C[C@@H]1O
AC50 [1]: 1.48 µM (active)
outcome [2]: inactive
outcome [3]: inactive
outcome [4]: inactive

Fc1ccc(-c2nc(-c3ccccc3F)[nH]c2-c2ccncc2)cc1
outcome [1]: inactive
outcome [2]: inactive
outcome [3]: inactive
outcome [4]: inactive

CS(=O)(=O)c1ccc([C@@H](CC2CCCC2)C(=O)Nc2nccs2)cc1
outcome [1]: inactive
outcome [2]: inactive
outcome [3]: inactive
IC50 [4]: 13.2 µM (active)

Cn1cc(-c2nc(N[C@@H]3CCCC[C@@H]3N)c(F)c3c2C(=O)NC3)cn1
outcome [1]: inactive
outcome [2]: inactive
outcome [3]: inactive
outcome [4]: inactive

COc1ccc(CNC(=O)Nc2ncc([N+](=O)[O-])s2)cc1
AC50 [1]: 18.6 µM (active)
AC50 [2]: 20.9 µM (active)
AC50 [5]: 20.9 µM (active)
fold change [6, 9]: 1.06 (inactive)
fold change [6, 10]: 0.577
cell count [6, 11]: 5600
cell count [6, 12]: 5270
z-score [7, 13]: -0.43 (inactive)
z-score [7, 14]: -0.202

Cc1c(F)cccc1NC(=O)Nc1ccc(Cl)c(S(=O)(=O)[C@H]2CCCNC2)c1O
outcome [1]: inactive
outcome [2]: inactive
outcome [5]: inactive
outcome [4]: inactive

CN1CCN(C2CCN(C(=O)Nc3cc(Oc4ccc(NC(=O)C5(C(=O)Nc6ccc(F)cc6)CC5)c(F)c4)ccn3)CC2)CC1
AC50 [1]: 18.6 µM (active)
AC50 [2]: 20.9 µM (active)
AC50 [5]: 13.2 µM (active)
IC50 [4]: 23.5 µM (active)
fold change [6, 9]: 0.875 (inactive)
fold change [6, 10]: 0.529
cell count [6, 11]: 3130
cell count [6, 12]: 3570
z-score [7, 13]: -0.56 (inactive)
z-score [7, 14]: 0.282

O=C(Nc1ccc2c(=O)cc(-c3nn[nH]n3)oc2c1)c1ccc(OCCCCc2ccccc2)cc1
outcome [1]: inactive
outcome [2]: inactive
outcome [5]: inactive
outcome [4]: inactive
fold change [6, 9]: 0.988 (inactive)
fold change [6, 10]: 0.807
cell count [6, 11]: 7750
cell count [6, 12]: 7840
z-score [7, 13]: -0.481 (inactive)
z-score [7, 14]: -0.277

O=C(O)c1ccc(O)c2ncccc12
outcome [1]: inactive
AC50 [2]: 20.9 µM (active)
outcome [5]: inactive
outcome [4]: inactive
fold change [6, 9]: 0.933 (inactive)
fold change [6, 10]: 0.445
cell count [6, 11]: 8640
cell count [6, 12]: 9260
z-score [7, 13]: -0.339 (inactive)
z-score [7, 14]: 0.0902
viability ([8]; at 0.000305 µM, OCI-C5x cells, with rucaparib 10 µM, 100% = cells with rucaparib alone): 112% (inactive)
viability ([8]; at 0.000305 µM, OCI-C5x cells, without rucaparib): 117% (inactive)
viability ([8]; at 0.000305 µM, OCI-P5x cells, with rucaparib 20 µM, 100% = cells with rucaparib alone): 94.2% (active)
viability ([8]; at 0.000305 µM, OCI-P5x cells, without rucaparib): 89.3% (active)
viability ([8]; at 0.00122 µM, OCI-C5x cells, with rucaparib 10 µM, 100% = cells with rucaparib alone): 120% (inactive)
viability ([8]; at 0.00122 µM, OCI-C5x cells, without rucaparib): 123% (inactive)
viability ([8]; at 0.00122 µM, OCI-P5x cells, with rucaparib 20 µM, 100% = cells with rucaparib alone): 101% (inactive)
viability ([8]; at 0.00122 µM, OCI-P5x cells, without rucaparib): 97.9% (active)
viability ([8]; at 0.00488 µM, OCI-C5x cells, with rucaparib 10 µM, 100% = cells with rucaparib alone): 120% (inactive)
viability ([8]; at 0.00488 µM, OCI-C5x cells, without rucaparib): 116% (inactive)
viability ([8]; at 0.00488 µM, OCI-P5x cells, with rucaparib 20 µM, 100% = cells with rucaparib alone): 103% (inactive)
viability ([8]; at 0.00488 µM, OCI-P5x cells, without rucaparib): 98.1% (active)
viability ([8]; at 0.0195 µM, OCI-C5x cells, with rucaparib 10 µM, 100% = cells with rucaparib alone): 127% (inactive)
viability ([8]; at 0.0195 µM, OCI-C5x cells, without rucaparib): 113% (inactive)
viability ([8]; at 0.0195 µM, OCI-P5x cells, with rucaparib 20 µM, 100% = cells with rucaparib alone): 100% (inactive)
viability ([8]; at 0.0195 µM, OCI-P5x cells, without rucaparib): 105% (inactive)
viability ([8]; at 0.0781 µM, OCI-C5x cells, with rucaparib 10 µM, 100% = cells with rucaparib alone): 112% (inactive)
viability ([8]; at 0.0781 µM, OCI-C5x cells, without rucaparib): 120% (inactive)
viability ([8]; at 0.0781 µM, OCI-P5x cells, with rucaparib 20 µM, 100% = cells with rucaparib alone): 98.2% (active)
viability ([8]; at 0.0781 µM, OCI-P5x cells, without rucaparib): 103% (inactive)
viability ([8]; at 0.313 µM, OCI-C5x cells, with rucaparib 10 µM, 100% = cells with rucaparib alone): 108% (inactive)
viability ([8]; at 0.313 µM, OCI-C5x cells, without rucaparib): 121% (inactive)
viability ([8]; at 0.313 µM, OCI-P5x cells, with rucaparib 20 µM, 100% = cells with rucaparib alone): 96.3% (active)
viability ([8]; at 0.313 µM, OCI-P5x cells, without rucaparib): 102% (inactive)
viability ([8]; at 1.25 µM, OCI-C5x cells, with rucaparib 10 µM, 100% = cells with rucaparib alone): 110% (inactive)
viability ([8]; at 1.25 µM, OCI-C5x cells, without rucaparib): 115% (inactive)
viability ([8]; at 1.25 µM, OCI-P5x cells, with rucaparib 20 µM, 100% = cells with rucaparib alone): 98.5% (active)
viability ([8]; at 1.25 µM, OCI-P5x cells, without rucaparib): 106% (inactive)
viability ([8]; at 5 µM, OCI-C5x cells, with rucaparib 10 µM, 100% = cells with rucaparib alone): 115% (inactive)
viability ([8]; at 5 µM, OCI-C5x cells, without rucaparib): 122% (inactive)
viability ([8]; at 5 µM, OCI-P5x cells, with rucaparib 20 µM, 100% = cells with rucaparib alone): 111% (inactive)
viability ([8]; at 5 µM, OCI-P5x cells, without rucaparib): 111% (inactive)

C[N+](C)(C)CC(=O)O
outcome [1]: inactive
outcome [2]: inactive
outcome [5]: inactive
outcome [4]: inactive

Cc1[nH]nc(C(F)(F)F)c1Cc1sc2c(c1C(=O)N1C[C@](C)(O)CO1)c(=O)n(C)c(=O)n2C(C)C
outcome [1]: inactive
outcome [2]: inactive
outcome [3]: inactive
outcome [4]: inactive

NS(=O)(=O)c1ccc(S(=O)(=O)Nc2cccc3c(Cl)c[nH]c23)cc1
AC50 [1]: 3.32 µM (active)
AC50 [2]: 0.934 µM (active)
AC50 [3]: 1.18 µM (active)

Fc1ccc(-c2csc3ncnc(NCc4ccc5c(c4)OCO5)c23)cc1
AC50 [1]: 20.9 µM (active)
AC50 [2]: 16.6 µM (active)
AC50 [3]: 18.6 µM (active)
outcome [4]: inactive

CN1C(N)=N[C@](C)(c2cc(NC(=O)c3ccc(F)cn3)ccc2F)CS1(=O)=O
outcome [1]: inactive
outcome [2]: inactive
outcome [3]: inactive
outcome [4]: inactive

C[C@H](NC(=O)C(=O)Nc1ccccc1C(C)(C)C)C(=O)N[C@@H](CC(=O)O)C(=O)COc1c(F)c(F)cc(F)c1F
outcome [1]: inactive
AC50 [2]: 16.6 µM (active)
AC50 [3]: 2.95 µM (active)
outcome [4]: inactive

O=C(CCl)Nc1cccc(NC2=NS(=O)(=O)c3ccccc32)c1
AC50 [1]: 11.8 µM (active)
AC50 [2]: 9.34 µM (active)
AC50 [3]: 5.25 µM (active)

CNC(=O)c1ccc2c(C(=Nc3cccc(CN(C)C)c3)c3ccccc3)c(O)[nH]c2c1
outcome [1]: inactive
outcome [2]: inactive
outcome [3]: inactive
outcome [4]: inactive
fold change [6, 9]: 0.967 (inactive)
fold change [6, 10]: 0.894
cell count [6, 11]: 7720
cell count [6, 12]: 7990
z-score [7, 13]: -0.483 (inactive)
z-score [7, 14]: -0.984

CCN(c1cc(C#CCN2CCOCC2)cc(C(=O)NCc2c(C)cc(C)[nH]c2=O)c1C)C1CCC(N(C)CCOC)CC1 (stereo unspecified)
outcome [1]: inactive
outcome [2]: inactive
outcome [3]: inactive
outcome [4]: inactive
